Measurements reported in PubChem BioAssay AID624453 (National Center for Advancing Translational Sciences (NCATS), 2012).
Values without a mark were called inactive. Calls come from the whole dose curve; as a rule, active = well fitted curve in the direction sought with a large enough effect; inactive = no such curve, though single readings can be large or run the other way.

Molecular target: D(2) dopamine receptor (Homo sapiens) (UniProt P14416)
Experiment: HTS Assay for Allosteric Antagonists of the Human D2 Dopamine Receptor: Hit Validation in primary assay
Settings: HEK293 TREx D2, calcium flux, dopamine EC80 antagonism; series mostly up to 41.8 µM; activity change, negative = inhibition: at the top concentration
Text: Dopamine receptors (DARs) are involved in the etiology and/or therapy of a number of neuropsychiatric and endocrine disorders. For instance, all receptor-based antiparkinsonian drugs work via stimulating the D2 DAR subtype whereas all FDA-approved antipsychotic agents are antagonists of this receptor. […] There are three different types of allosteric modulators that we are seeking, two of which will stimulate or augment receptor signaling, allosteric agonists and potentiators, while the third, allosteric antagonists, will attenuate receptor signaling. The present primary screening assay measures compound antagonism after an EC80 addition of dopamine by tracking calcium flux in a […], inducible Hek293 Trex D2 cell line. NIH Chemical Genomics Center [NCGC] NIH Molecular Libraries Probe Centers Network [MLPCN] MLPCN Grant: NS064831 Assay Submitter (PI): David Sibley
Freshly passaged cells are plated in 1536 well black, clear bottom plates at a density of 4000 cells/well in 3 ul of complete media containing 1x tetracycline inducer. After an overnight incubation at 30 C in 5% CO2, cells are loaded with 2 ul of the no wash Calcium Assay Kit (ABD Bioquest) and incubated at room temperature for 30 to 90 minutes before it's read.

D(2) dopamine receptor (Homo sapiens), sequence (P14416 whole entry, looked up): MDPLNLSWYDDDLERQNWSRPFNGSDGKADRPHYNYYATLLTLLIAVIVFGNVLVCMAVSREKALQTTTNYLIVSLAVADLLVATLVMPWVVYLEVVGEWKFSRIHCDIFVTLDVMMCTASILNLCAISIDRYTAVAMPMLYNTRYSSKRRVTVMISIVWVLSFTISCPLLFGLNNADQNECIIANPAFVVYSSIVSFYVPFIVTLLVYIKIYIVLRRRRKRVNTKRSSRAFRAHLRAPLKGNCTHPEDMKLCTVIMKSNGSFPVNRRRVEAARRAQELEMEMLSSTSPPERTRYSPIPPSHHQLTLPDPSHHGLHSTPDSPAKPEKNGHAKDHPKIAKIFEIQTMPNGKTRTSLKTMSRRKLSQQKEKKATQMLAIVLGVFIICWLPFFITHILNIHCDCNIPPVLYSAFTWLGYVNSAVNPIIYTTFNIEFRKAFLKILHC

| SMILES | activity change, negative = inhibition [%] |
| --- | --- |
| NNCc1ccccc1 | 20.8 |
| CCN1C[C@@]2(C)CC[C@@H](OC)[C@@]34C2C(O)[C@@]2(OCO[C@]25CC(OC)C2C[C@@]3(O)C5C2O)C14 (stereo not given in full) | 16.4 |
| CN1C2CC(OC(=O)C(CO)c3ccccc3)CC1C(O)C2 (stereo not given) | 2.83 |
| CC(N)C(O)c1ccc(O)c(O)c1 (stereo not given) | 97.2 |
| CC1C(=O)OC2O[C@]3(C)CC[C@H]4C(C)CCC1[C@]24OO3 (stereo not given in full) | 21.1 |
